# Screening results from PubChem BioAssay.
# FBW7 act – FBW7 E3 ligase activators, primary screen, biochemical, AlphaScreen, human; AlphaScreen FBW7–phospho-cyclin E peptide binding, activator screen; normalized activity (activation), % at 26.1 µM; 0.13% of 650,000 active; AID 1259310, 2017; in the data active means normalized activity above about 1.9%;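 further: purified mutant Fbw7 with reduced substrate affinity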
# TEAD-YAP block – TEAD-YAP interaction inhibition, primary screen, TEAD-YAP interaction inhibitor project, luminescence, HEK-TIYL cells; TEAD-Gal4/YAP UAS-luciferase luminescence; inhibition, % at 9.12 µM; 1.4% of 640,000 active; AID 1259422, 2018; in the data active means inhibition above about 32%;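 further: 0% = median of test compound wells and 100% = reference inhibitor wells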
# MITF inh – MITF inhibitors, primary screen, biochemical, AlphaScreen, human. Microphthalmia-associated transcription factor (Homo sapiens), O75030. AlphaScreen MITF homodimerization, bead proximity signal. inhibition, % at 2.6 µM. 0.91% of 650,000 active. AID 1259374, 2018; in the data active means inhibition above about 50%;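 further: 0% = vehicle wells with protein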
# Target sequence (O75030 whole entry, looked up): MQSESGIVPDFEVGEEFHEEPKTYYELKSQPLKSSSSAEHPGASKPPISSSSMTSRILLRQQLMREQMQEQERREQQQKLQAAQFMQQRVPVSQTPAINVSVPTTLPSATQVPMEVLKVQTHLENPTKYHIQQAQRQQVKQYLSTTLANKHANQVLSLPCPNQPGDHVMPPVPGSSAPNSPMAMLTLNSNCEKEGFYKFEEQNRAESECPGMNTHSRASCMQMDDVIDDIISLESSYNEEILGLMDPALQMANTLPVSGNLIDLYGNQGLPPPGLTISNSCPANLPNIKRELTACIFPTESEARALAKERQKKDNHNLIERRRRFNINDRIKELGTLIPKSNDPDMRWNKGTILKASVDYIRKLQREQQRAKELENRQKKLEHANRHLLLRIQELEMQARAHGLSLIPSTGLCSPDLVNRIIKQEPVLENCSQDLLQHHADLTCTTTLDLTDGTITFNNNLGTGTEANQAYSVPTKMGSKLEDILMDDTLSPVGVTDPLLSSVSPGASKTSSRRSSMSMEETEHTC
# GPR151 ag – activators of human GPR151, primary screen, cell-based, PathHunter beta-arrestin, luminescence; G-protein coupled receptor 151 (Homo sapiens), Q8TDV0; PathHunter beta-arrestin GPR151 cells; activation, % at 11.2 µM; 1% of 650,000 active; AID 1508602, 2020; in the data active means activation above about 4.9%;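 further: 0% = median of compound wells and 100% = cells with positive control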
# * = called active by the depositor. A selection: hits, their analogues and other compounds. The true share with any hit is near 3.5%.
SMILES,FBW7 act,TEAD-YAP block,MITF inh,GPR151 ag
COC(=O)Cn1cc(/C=C2/NC(=O)N(c3cccc(Cl)c3)C2=O)c2ccccc21,0.1,1.6,-2.9,1.7
COc1cc(C(=O)Oc2ccc3c(=O)c(Oc4cc(C)cc(C)c4)coc3c2)cc(OC)c1OC,-0.1,1.9,3.3,1.0
CC(C)(C)c1ccccc1OCC(=O)NN,-0.2,35.9*,-4.7,0.3
CC(=O)Oc1ccc(C(=O)O/N=C(\N)c2ccccn2)cc1,0.0,50.3*,-6.8,-7.6
Cc1ccc2nc(C)c(C(=O)N3CC(C)CC(C)C3)n2c1 (centres undefined),2.1*,-1.0,6.2,-0.7
Cc1cccc(NC(=O)COc2ccc(Cl)cc2Cl)c1,-0.1,-23.9,-4.5,-0.9
CC1CNC2(C1)O[C@H]1C[C@H]3[C@@H]4CC=C5C[C@@H](O)CC[C@]5(C)[C@H]4CC[C@]3(C)[C@H]1[C@@H]2C (some centres undefined),-0.1,0.4,8.9,-1.5
CCC(CO)NC(=O)c1ccc(C(=O)OC)cc1 (centres undefined),0.2,0.6,-6.4,1.9
CCOc1ccc2nc(Nc3nc(C)cc(-c4ccccc4)n3)nc(C)c2c1,-0.1,-10.6,-5.1,-0.1
N#CC1=C(N)C(C#N)(C#N)[C@@H](c2ccc(Cl)cc2)[C@@H]2CSCC=C12,0.0,8.6,5.0,1.2
CC(C)(C)c1ccc(OCC(=O)Nc2ccncc2)c(Br)c1,-0.1,34.1*,-6.8,0.7
Cc1ccc(CN=C(N)Nc2nc(C)cc(C)n2)cc1,-0.2,54.0*,-0.2,1.6
COc1ccc(N2CCn3c(SCc4cccc(C)c4)nnc32)cc1,1.9*,8.3,-3.6,-0.5
CC(C)(C)c1ccc(C(=O)Nc2ccccn2)cc1,0.1,84.0*,15.1,-10.0
CC(NC(=O)CSc1nc2ccc(NC(=O)c3cccc4ccccc34)cc2s1)c1ccccc1 (centres undefined),0.0,-9.9,-1.3,-0.5
O=C(NC1CC1)c1ccc(-c2nc(Nc3ccccc3)c3ncn(-c4ccsc4)c3n2)cc1,25.2*,23.0,13.2,1.3
CCOC(=O)C1=C(C)NC2=C(C(=O)CC(c3cccs3)C2)C1c1ccsc1 (centres undefined),0.2,55.0*,7.7,-0.3
CN(Cc1ccccc1)c1ccnc2c(-c3cccc(O)c3)cnn12,0.1,90.4*,-9.5,0.7
c1ccc(COc2ccc(OCCCCn3cncn3)cc2)cc1,-0.1,-12.0,6.7,-1.6
NNC(=O)CN1C(=O)c2ccccc2S1(=O)=O,-0.1,-23.3,-13.1,-1.4
CCOc1ccccc1C(=O)Nc1ccsc1C(=O)OC,0.1,54.6*,0.3,0.7
COc1ccc(/C=C2/C(=O)OCc3cc(OC)c(OC)cc32)cc1,0.2,45.4*,6.3,0.9
Cc1nn2c(-c3ccccc3)csc2nc1=O,-0.2,10.1,-7.2,2.0
COC(=O)c1ccc(NC(=O)COc2cccc(C)c2C)cc1,0.3,7.1,8.1,1.3
Cc1ccc(C)c(-n2c(CNC(=O)c3ccc(S(=O)(=O)N4CCOCC4)cc3)nnc2SCC(=O)N2CCCc3ccccc32)c1,0.1,3.7,7.5,-1.1
SMILES,FBW7 act,TEAD-YAP block,MITF inh,GPR151 ag
O=C(Nc1ccc(-c2ccn[nH]2)cc1)c1cccnc1,0.1,78.7*,-4.0,-9.7
CCOC(=O)c1cc2c(=O)n3ccccc3nc2n(CCOC)c1=NC(=O)C1CCCCC1,0.4,36.9*,-3.1,-2.0
COc1cc(OC)c(NC(=O)Cn2cnc3sc(C)cc3c2=O)cc1Cl,0.0,-12.1,4.9,-2.1
CC(=O)Nc1ccc(Nc2nc(N3CCN(c4ccccn4)CC3)ncc2C)cc1,0.1,48.5*,17.2,1.5
CCOC(=O)c1[nH]c(C)c(C(=O)Nc2cccc(Cl)c2)c1C,0.1,46.0*,-22.5,0.3
COc1cc(OC)cc(C(=O)N2CCN(Cc3ccc(F)cc3)CC2)c1,0.0,-5.4,50.5,0.6
CCOC(=O)N1CCc2c(sc(NC(=O)c3ccc(N(C)C)cc3)c2C#N)C1,0.1,48.7*,2.5,-0.7
COCCSc1nnc(NC(=O)C2c3ccccc3Oc3ccccc32)s1,0.4,2.6,15.7,-1.1
O=C(Nc1ccc(S(=O)(=O)C(F)F)cc1)c1cc(F)c(F)c(F)c1F,0.1,36.9*,8.4,-0.1
O=c1c(-c2ccc3c(c2)OCCCO3)coc2cc(O)cc(O)c12,-0.1,66.3*,6.2,-1.0
COc1cccc(-c2ocnc2C(=O)Nc2ccc(N3CCC(C)CC3)c(C(N)=O)c2)c1,9.2*,-6.2,6.8,0.3
CC(Oc1ccccc1)C(=O)Nc1ccccc1Br (centres undefined),0.0,-6.1,-13.3,-0.3
C=CCOc1ccc(C(=O)Nc2ccccn2)cc1,0.1,51.6*,10.3,-7.8
NC(CO)C(=O)NNCc1ccc(O)c(O)c1O (centres undefined),-0.1,-6.3,88.2*,2.1
CCN(CC)S(=O)(=O)c1cc(C(=O)Nc2cccc(O)c2)ccc1C,0.1,85.2*,4.7,-2.5
CC(=O)Nc1cccc(-c2cnc3ccc(NCc4cccs4)nn23)c1,-0.2,-8.5,-8.3,-0.5
COc1ccc(CN2CCSCC2)c(OC)c1,-0.1,-2.1,0.2,-1.0
NNC(=O)C(Cc1c[nH]c2ccccc12)NC(=O)OCc1ccccc1 (centres undefined),-0.2,-1.5,5.3,0.1
O=C(c1ccc(Br)cc1)c1cc([N+](=O)[O-])ccc1N1CCOCC1,0.1,54.4*,9.2,-0.3
Cc1ccc(-c2cnn3c(N4CCC[C@H]4CO)ccnc23)cc1,-0.1,96.2*,-19.2,-2.0
Cc1cccc(-n2ncc3c(NC(C)(C)C)ncnc32)c1,0.0,82.4*,-3.1,1.3
OC[C@@H]1CCCN1c1ccnc2c(-c3ccc(O)cc3)cnn12,-0.8,94.8*,-10.7,-0.5
CCOC(=O)N1CCN(S(=O)(=O)c2ccc(C(=O)Nc3ccc4nc(C)sc4c3)cc2)CC1,-0.1,26.6,10.2,0.4
Nc1cc[n+](CC(=O)c2ccc3c(c2)OCCO3)cc1,-0.1,49.3*,-0.5,-0.1
O=C(N/N=C/c1c(O)ccc2ccccc12)c1ccc(F)cc1,-0.2,75.6*,14.3,-1.4
C(=N\Nc1nncc2ccccc12)/c1ccc2c(c1)OCCO2,-0.2,97.6*,1.5,-7.6
C=CCN(c1ccccc1)S(=O)(=O)c1ccc(F)c(C(=O)Nc2ccc(C(C)C)cc2)c1,0.2,35.6*,15.7,1.1
CCOc1cc(C=C2C(=O)OC3(CCCCC3)OC2=O)ccc1OC,-0.1,3.6,6.5,-0.2
Cc1csc(NC(=O)CSc2nnc(CSCc3ccccc3F)n2C)n1,0.2,-0.7,7.6,-0.3
CC(=O)NC1C(OC(C)(C)C)OC(COC(C)=O)C(OC(C)=O)C1OC(C)=O (centres undefined),0.0,-3.7,11.9,-1.2
